# Screens deposited in PubChem by National Center for Advancing Translational Sciences (NCATS).
# KDM5B inh – blocks human KDM5B histone demethylase activity | Q9UGL1 | KDM5B demethylase, FDH-coupled NADH fluorescence (FDH is formaldehyde dehydrogenase) | Potency, µM (highest dose often 57.7 µM), hits mostly inhibitors | actives 2.6% (n = 220,000); active means well fitted inhibition curve with a large enough effect; further: nearly all actives have a fitted effect of over 70% in size
# Target sequence (Q9UGL1 whole entry, looked up): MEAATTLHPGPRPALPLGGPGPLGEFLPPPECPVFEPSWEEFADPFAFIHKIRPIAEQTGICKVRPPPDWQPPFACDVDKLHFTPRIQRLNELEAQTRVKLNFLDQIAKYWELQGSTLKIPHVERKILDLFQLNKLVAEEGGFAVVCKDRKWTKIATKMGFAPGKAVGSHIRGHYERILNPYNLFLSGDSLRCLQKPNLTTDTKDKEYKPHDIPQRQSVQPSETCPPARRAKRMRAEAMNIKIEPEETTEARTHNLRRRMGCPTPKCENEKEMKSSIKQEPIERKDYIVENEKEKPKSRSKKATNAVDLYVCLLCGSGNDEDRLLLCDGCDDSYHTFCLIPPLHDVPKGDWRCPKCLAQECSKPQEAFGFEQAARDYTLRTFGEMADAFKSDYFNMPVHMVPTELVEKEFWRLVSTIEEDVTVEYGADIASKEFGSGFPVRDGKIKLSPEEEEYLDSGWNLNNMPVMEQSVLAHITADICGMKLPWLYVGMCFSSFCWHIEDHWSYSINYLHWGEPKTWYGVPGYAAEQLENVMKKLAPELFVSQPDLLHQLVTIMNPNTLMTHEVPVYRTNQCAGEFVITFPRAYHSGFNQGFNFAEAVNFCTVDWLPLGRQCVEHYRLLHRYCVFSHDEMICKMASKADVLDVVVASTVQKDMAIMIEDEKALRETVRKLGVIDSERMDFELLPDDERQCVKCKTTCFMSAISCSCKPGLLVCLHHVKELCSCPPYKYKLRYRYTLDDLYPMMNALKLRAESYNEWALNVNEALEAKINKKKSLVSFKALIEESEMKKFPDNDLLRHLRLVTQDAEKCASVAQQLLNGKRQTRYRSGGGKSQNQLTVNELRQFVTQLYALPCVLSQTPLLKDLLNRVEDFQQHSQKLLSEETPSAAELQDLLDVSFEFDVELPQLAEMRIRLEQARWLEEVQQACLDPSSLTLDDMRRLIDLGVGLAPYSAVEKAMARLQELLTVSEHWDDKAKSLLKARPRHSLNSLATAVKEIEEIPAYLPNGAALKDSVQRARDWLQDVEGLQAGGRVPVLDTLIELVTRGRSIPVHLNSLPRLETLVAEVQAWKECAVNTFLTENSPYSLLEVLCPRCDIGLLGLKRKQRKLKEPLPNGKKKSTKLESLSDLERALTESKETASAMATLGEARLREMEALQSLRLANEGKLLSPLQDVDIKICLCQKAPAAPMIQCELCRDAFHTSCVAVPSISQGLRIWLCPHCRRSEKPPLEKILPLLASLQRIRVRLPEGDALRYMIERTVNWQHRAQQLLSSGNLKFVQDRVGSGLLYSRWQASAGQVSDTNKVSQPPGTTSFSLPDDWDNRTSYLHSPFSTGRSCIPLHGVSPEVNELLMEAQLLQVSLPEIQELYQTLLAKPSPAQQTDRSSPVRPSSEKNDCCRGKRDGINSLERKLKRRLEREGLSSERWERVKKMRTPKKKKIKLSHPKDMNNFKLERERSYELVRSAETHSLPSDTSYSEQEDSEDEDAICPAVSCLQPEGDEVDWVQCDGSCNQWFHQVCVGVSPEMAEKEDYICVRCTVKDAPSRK
#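 Coupled FDH/NAD⁺ fluorescence readout. KDM5BΔAP 200 nM final; compound titration, 10 min RT preincubation; substrate mix 12.5 µM H3K4me3, 25 µM 2-OG, 50 µM Fe(II), 100 µM ascorbate, 0.25 mM NAD⁺, 0.25 U/mL FDH; ΔRFU over 30 min.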
# Numbers stand for hits; i = inactive. The entries come from a sample that favours hits as a whole.
SMILES,KDM5B inh
CSc1cccc(NC(=O)C2CCCC2)c1,i
O=C(/C=C/c1ccco1)Nc1ccc(SC2CCCC2)cc1,i
CNC(=O)[C@@H]1CN(C(=O)c2ccoc2)C[C@H]1CO,i
COCCn1cnc2ccc(-c3ccccc3Oc3ccccc3)nc2c1=O,i
COc1ccccc1NC(=O)C1CCCN(S(C)(=O)=O)C1 (configuration not stated),i
CCOC(=O)c1sc(-c2ccc3c(c2)OCCO3)cc1NC(=O)c1ccco1,i
Cn1ncc2c(C(=O)NCc3ccc(F)cc3)cc(-c3ccc([S+](C)(=O)[O-])cc3)nc21,50.1µM
COc1ccc(-c2cnc(NC(=O)NCc3ccc(C)cc3)n2C)cc1,i
c1ccc(Nc2cc3c(cn2)CN(Cc2ncc[nH]2)CCN3)cc1,i
CCCC1N=C2c3ccccc3N=C(SCC(=O)Nc3ccc(OC)c(Cl)c3)N2C1=O (configuration not stated),i
CNC(=O)c1cc(-c2ccccc2O)cc2c1OCCN2Cc1cccnc1,31.6µM
CCc1ccc(C(=O)N2CCC(CC(=O)NCc3ccccc3)C2)cc1 (configuration not stated),i
O=C([C@@H]1C[C@H](Oc2cccnc2)CN1C(=O)CC1CCCCC1)N1CCOCC1,i
COc1ccc2c(c1)CN(Cc1ccccc1Cl)CC[C@H]1COC(=O)N21,i
CC(C)c1noc(-c2cn(C3CCCN(C(=O)c4cccc5[nH]ccc45)C3)nn2)n1 (configuration not stated),17.8µM
CCC1c2ccsc2CCN1C(=O)CC(c1ccccc1)c1ccccc1 (configuration not stated),i
Cc1ccc(C)c([S+](=O)([O-])c2nnn3c2nc(N2CCC(F)CC2)c2ccccc23)c1,79.4µM
c1ccc(CSc2ncn(-c3nc(N4CCCCC4)nc(N4CCCCC4)n3)n2)cc1,i
Cc1cccn2c(=O)c3cc(C(=O)NCc4cccnc4)c(=N)n(CC4CCCO4)c3nc12 (configuration not stated),i
CC1(C)CS(=O)(=O)N(c2ccc(S(=O)(=O)NCCc3ccccc3F)cc2)C1=O,i
O=C(CN(Cc1ccccc1)Cc1ccccc1)OCC(=O)c1ccccc1,i
Cc1cc(Nc2ncncc2-c2nc(-c3ccccc3)no2)ccc1Cl,i
CNC(=O)c1ccc(-c2nc(CN3CCN(C(=O)Nc4ccc(OC)cc4)CC3)c(C)o2)cc1,i
COc1ccc(-c2ocnc2C(=O)N2CCN(Cc3cccnc3)CC2)cc1,i
CSc1ccccc1NC(=O)COc1ccc2c(c1)CCC(=O)N2,i
SMILES,KDM5B inh
COc1cccc(-c2nnc(SCC(=O)N(C3CCCCC3)C3CCS(=O)(=O)C3)n2C)c1 (configuration not stated),i
CN(C)C(=O)CSc1nc(C2CC2)nc2ccccc12,i
Cc1csc(NC(=O)c2ccc3c(c2)OCCN(CCC(F)(F)F)C3)n1,35.5µM
C/C(=N/NC(N)=S)c1ccc(Cl)cc1Cl,i
CN1C(=O)CCCCC1C(=O)N1CCc2ccccc21 (configuration not stated),i
Cc1nnc2n1CCC(NC(=O)c1ccc3cc[nH]c3c1)CC2 (configuration not stated),28µM
CCCCOc1ccc(C(=O)N2CCN(CCc3ccncc3)CC2)cc1,i
NS(=O)(=O)c1ccc(F)c(C(=O)O)c1,i
O=C(Nc1ccc(F)c(F)c1)C1CCCN(C(=O)Cc2cccc3ccccc23)C1 (configuration not stated),i
O=C(c1ccccc1)N1CCc2nc(C3CC3)nc(-c3ccc(Cl)cc3)c2C1,i
COc1cc(C#N)ccc1OC(C)C(=O)c1ccccc1 (configuration not stated),i
COc1ccc(-c2nc(CNC(=O)Nc3ccc(C)cc3Cl)c(C)o2)cc1,i
O=c1[nH]c(C2CCN([S+](=O)([O-])c3cccc(C(F)(F)F)c3)CC2)nn1-c1ccc(Cl)cc1,i
S=C(N/N=C1/CC2C=CCC12)NC1CCCCC1 (configuration not stated),i
FC(F)(F)c1cccc(CSc2nc(-c3ccccc3)c3ccccc3n2)c1,i
COc1ccc(-c2cc(-c3ccncc3)c3cncn3c2)cc1OC,i
O=C(Nc1ccc(Br)cc1F)c1cccs1,i
CSc1ccccc1NC(=O)c1ccccc1SC,i
CN1CCOc2c(C(=O)NCc3cccnc3)cc(-c3cccc4[nH]ccc34)cc21,35µM
COCCCNc1ncnc2sc3c(c12)CCNC3,25µM
Cc1ccc(-c2noc([C@@H]3CCCN3C(=O)CCCc3ccccc3)n2)cc1,i
CC(=O)N1CCC(N[C@@H]2CO[C@H](CNC(=O)CC(C)(C)C)[C@H]2O)CC1,i
Cc1nc(SCc2coc(-c3ccc(F)cc3)n2)n[nH]1,i
Cc1ccc2c(C(=O)NCc3cc(F)cc(F)c3)cc(NC(=O)C(C)C)cc2n1,22µM
COc1cccc(CN2CCCC(O)(CN3CCCCC3)C2=O)c1 (configuration not stated),i
SMILES,KDM5B inh
Cc1ccc(CCC(=O)NCc2ccccn2)cc1,i
CN(c1ccccc1)c1ccc2c(n1)CN(CC(=O)N1CCCC1)C(=O)CO2,i
CCn1cc(-c2ccc(F)cc2)cc1C(=O)NCc1cccnc1,i
O=C(COc1ncnc2ccccc12)Nc1ccc(Cl)c(Cl)c1,i
N#Cc1ccccc1Cn1c(CN2CCCCC2)nc2scc(-c3cccs3)c2c1=O,i
COC(=O)Cn1c(CN2CCN(c3cc(Cl)ccc3C)CC2)nc2c1c(=O)n(C)c(=O)n2C,i
COc1ccc(-c2cc(NC(=O)c3c(C)noc3C(C)C)ccc2OC(F)F)cc1,i
COc1ccc(C(=O)N2CCC3(CC2)N=C(c2ccc(Cl)cc2)NO3)cc1,32µM
CCc1cc(Br)ccc1NC(=O)Nc1cccc(C(C)=O)c1,i
O=C(NCc1ccccc1)C1CCCN(C(=O)c2ccc3cc[nH]c3c2)C1 (configuration not stated),i
Fc1ccc(N/N=C/c2ccccc2Br)c(F)c1,i
O=C(N[C@H]1CCN2C(=O)c3cc(-c4ccc(Cl)cc4)ccc3NC(=O)[C@H]12)c1cnccn1,i
COc1ccccc1OC1(C(=O)O)CCN(Cc2cccnc2)CC1,i
Cn1nccc1OCc1cn2c(=O)n(C)cc(-c3cccc(OC(F)(F)F)c3)c2n1,i
CCN1CCN(c2nc(-c3ccccc3)nc3cc(OC)c(OC)cc23)CC1,i
CC(C)(C)CC(=O)Nc1ccc([C@H]2OCC(=O)N(Cc3ccc(F)cc3)[C@@H]2CO)cc1,i
COc1ccc(CN2C[C@H](O)C[C@H]2c2nc(-c3ccncc3)no2)cc1,i
CCNC(=O)[C@@H]1C[C@H](N)CN1C(=O)c1ccc(NC(C)=O)cc1C,i
COc1nc(-c2ccc(OC)c3ncccc23)ncc1F,31.6µM
CCOC(=O)C[C@@H]1C[C@@H](C(C)C)[C@H](CNC(=O)c2ccc(F)cc2)C=C1C,i
CC(NS(=O)(=O)Cc1ccccc1)C(=O)O (configuration not stated),i
Cc1cc(SC(C(=O)O)c2ccccc2)ncn1 (configuration not stated),i
COc1ccccc1CNC(=O)c1ccccc1C(F)(F)F,i
Fc1ccccc1CN1CCNc2cnc(OCc3cccnc3)cc2C1,i
COCCN1C(=O)CS(=O)C12CCN(C(=O)NCCc1ccccc1)CC2 (configuration not stated),i
C/C=C/C[N+](C)(C/C=C/C)CC(=O)C(C)(C)C,i
COc1ccc([C@@H](NC(=O)c2ccc3nccn3c2)C2CC(O)C2)cn1 (some centres not stated),20µM
O=C(NCc1ccc(F)cc1)c1ccc(-c2ccccc2)cc1,i
COc1cccc(Nc2ccc3nnc(-c4cc(OC)ccn4)n3n2)c1,28µM
